Source: PubChem BioAssay
Tgondii IFNg = T. gondii growth inhibition under IFN-gamma. Toxoplasma gondii growth in IFN-gamma-treated host cells; hits give low values. activity change, negative = inhibition, % (test concentration not listed). 3.8% of 69,000 active. AID 1259416; in the data active means activity change below about -70%, passing the limit was not always enough;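 further: host cells are HeLa cells infected with Toxoplasma gondii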
A number is an active result; - = inactive; ! = not active in a repeat. Only a selection was taken, and hits are over-represented in it overall.

SMILES	Tgondii IFNg
COCCN(C)CC1COC2(CCCN(C(=O)c3cnn4cccnc34)C2)C1 (stereo not given)	-
CC(C)c1noc(-c2cc(=O)n(CC(=O)NCc3ccccc3Cl)c3ccccc23)n1	-
Cc1ccc(CN2CCC(CNC(=O)Cn3c4ccccc4c4cnn(C)c(=O)c43)C2)cc1 (stereo not given)	-
CC(C)OC(=O)C(CC(=O)O)NCc1cccnc1 (stereo not given)	-
Cc1cc(Nc2nc(N[C@@H](C)c3ccc(F)cc3)c(C#N)cc2F)n[nH]1	-75.2
Cc1onc(-c2c(Cl)cccc2Cl)c1C(=O)N(C(C)C)C(C)C	-
O=S(=O)(Nc1ccccc1N1CCOCC1)c1cccc2nonc12	-
Cc1nc(-c2ccc(F)cc2)sc1CCNC(=O)C(C)(C)C	-
O=C(NC1CCC1)[C@H]1C[C@H]2CN(Cc3ccc(Cl)cc3)C[C@H]1O2	-93.3
Cc1ccc(C(=O)N2CCC3O[C@@H](COc4cccnc4)CCC32)o1 (stereo not given in full)	-
Cc1ccc2ccc3cc(C(=O)NCc4cccnc4)nc3c2[nH]1	-
COc1ccc(-c2nc3c(s2)CN(S(=O)(=O)c2ccccc2C)CC3)cc1	-115
CN1CCCN(CC2(O)CCNC2)CC1 (stereo not given)	-94
CCN1c2cc(C)ccc2-n2cccc2C12CCN(C(=O)NCc1ccc(F)cc1)CC2	-114.2
COCCCNC(=O)Cn1nnc(-c2ccc(NC(=O)c3cccnc3)cc2)n1	-
CCc1ccc(NC(=O)N2CCC3(C2)CN(c2ccsc2)C(=O)CN3C)cc1 (stereo not given)	-
Cc1nc(C(=O)N2CC(Oc3c(C)cccc3C)C2)cs1	-
CC(=O)N1CCCC1c1cccc(C(=O)Nc2cnccn2)n1 (stereo not given)	-
Cc1nc(-c2ccc(F)cc2)sc1CCNC(=O)C(=O)Nc1ccc2c(c1)OCO2	-72
Cc1ccc(-c2nc(CNS(=O)(=O)c3c(C)cc(C)cc3C)c(C)o2)cc1	-
COc1ccc(NC(=O)C(NC(=O)c2ccccc2NC(=O)c2ccco2)C(C)C)cc1 (stereo not given)	-
Cc1ccn(CCNc2nccc(-c3c(C)nn(C)c3C)n2)n1	-
CN(C)C(=O)CO[C@H]1C[C@@H]2CN(Cc3cccn3C)CCN2C1	-
Cc1ccnn1CCC(=O)N1CCC(C(=O)c2ccnn2C)CC1	-
CCCNC(=O)c1cc2c(c3ccccc3n2CC2CC2)n1C(=O)N(C)C	-
SMILES	Tgondii IFNg
Cc1oc(-c2ccccc2)nc1CNS(=O)(=O)c1ccc(C(C)C)cc1	-
COCC(=O)N1CCC2(CC1)CC(CC(=O)NCC(C)C)c1ccccc1O2 (stereo not given)	-
O=C(/C=C/c1ccccc1)NC(NC(=S)Nc1ccc(Cl)cc1)C(Cl)(Cl)Cl (stereo not given)	-78.0
CC1CC(N(C(=O)c2ccc3c(c2)OCO3)c2ccccc2)c2ccccc2N1 (stereo not given)	-96
COc1ccc(-c2nnn(CC(=O)Nc3ccc(C)cc3)n2)cc1	-96.8
Cc1ccc(-c2nnn(CC(=O)N(CC(=O)NCCC(C)C)c3ccccc3F)n2)cc1	-
COCCCN1CCCC12CCN(C(=O)c1cnccn1)CC2	-
CC(=O)OC(C)C1CCC2C3CC[C@H]4CC(=O)CCC4(C)C3CCC12C (stereo not given in full)	-97.2
Cc1ccc(-c2cnc(NC(=O)c3cccc(CN4CCCC4=O)c3)n2C)cc1C	-
COc1ccc(-c2nc(C)c(CCNC(=O)C(=O)Nc3cccc(Cl)c3)s2)cc1	-
CCCn1c(SCc2nc3ccccc3[nH]2)nc2ccccc21	-
CO[C@@H]1CN(C)C(=O)c2cc(NC(=O)C3CC3)ccc2OC[C@H](C)N(Cc2cc(F)ccc2F)C[C@@H]1C	-
Cc1ccc(C)c(NC(=O)Cn2ncc3c(N4CCCCCC4)ncnc32)c1	-
COc1ccc(-c2nc(C)c(CCNC(=O)C(=O)Nc3ccccc3F)s2)cc1OC	-
CN(Cc1cc(C2CCNCC2)nn1C)C(=O)C1CCCN(c2ccccn2)C1 (stereo not given)	-
C[C@@H]1CN([C@@H](C)CO)S(=O)(=O)c2ccc(-c3ccc(F)cc3)cc2O[C@@H]1CN(C)Cc1ccccc1C(=O)O	-
C=CCN1C[C@H]2CN(Cc3ccccn3)CCC[C@@]2(C(=O)OCC)C1	-
CCOC(=O)c1c(NC(=O)c2ccccc2)sc(C(=O)Nc2ccccc2)c1C	-
CN1CCC2(CN(c3ncccn3)CC23CCN(C(=O)C2CCOCC2)CC3)C1=O (stereo not given)	-
Cc1cnn(Cc2nc(-c3ccc(NC(=O)c4sccc4C)cc3)oc2C)c1	-
Cc1ccc(N2C(=O)c3ccc(Oc4ccc(N)cc4)cc3C2=O)cc1	-
Fc1ccc(C2Nc3ccc4ccccc4c3C3=C2CCCC3)cc1 (stereo not given)	-105.4
CC(=O)Nc1ccc(NC(=O)Cn2c(=O)ccc3cc(S(=O)(=O)N4CCC(C)CC4)ccc32)cc1	-
Cc1ccc(S(=O)(=O)N2CC(C(=O)Nc3cccc(F)c3)C3(CCOCC3)C2)cc1 (stereo not given)	-75
CCCc1nc(C)cc(N2CCCC(O)(CO)CC2)n1 (stereo not given)	-
SMILES	Tgondii IFNg
Cc1cc(F)ccc1NC(=O)c1c(O)c2cccnc2n(-c2ccccc2)c1=O	-
COc1ccc(OCC(=O)N2CCC(C)(C(=O)NCc3ccc(F)cc3F)CC2)cc1	-
Cc1oc(C2CCN(C(=O)c3cccc(C#N)c3)CC2)nc1C(=O)N1CCCC1	-
Fc1ccc(N2CCC3(CC2)CC(c2cccnc2)CO3)cc1 (stereo not given)	-82
Cc1oc(C2CCN(S(=O)(=O)Cc3ccccc3)CC2)nc1C(=O)N1CCOCC1	-
COC(=O)Cn1c(-c2ccccc2)cn2c3c(=O)n(C)c(=O)n(C)c3nc12	-
Cc1ccc(S(=O)(=O)NCc2nc(-c3cccc(Cl)c3)oc2C)cc1C	-
O=C(Nc1ccc(F)c(Cl)c1)c1c(O)c2cccnc2n(-c2ccc(F)cc2)c1=O	-
Cn1cccc1CN1C[C@H]2CN(C(=O)c3cccs3)C[C@@H]2C1	-
CCN1c2cc(C)ccc2-n2cccc2C12CCN(C(=O)c1ccc(OC)cc1)CC2	-90
Cc1ccc(NC(=O)c2c(O)c3cccnc3n(-c3cccc(F)c3)c2=O)c(C)c1	-
COc1ccc2c(c1)C(C)=CC(C)(C)N2S(=O)(=O)c1ccc(Cl)cc1	-93
COc1ccc(-c2nc3c(s2)CN(C(=O)Nc2ccc(C)cc2C)CC3)cc1	-
COc1ccc(-c2ccccc2C(N)=O)cc1Cl	-
Cn1cccc1C(=O)N1CCC2OCCN(S(C)(=O)=O)C2CC1 (stereo not given)	-
O=C(NC1CCCCCC1)c1nc(Nc2ccc(F)cc2)c2ccccc2n1	-
Cc1ccc(C(=O)NCCc2sc(-c3cccc(F)c3)nc2C)cc1	-
Cc1ccccc1NC(=O)N1CCC(c2nc(C(=O)N3CCCC3)c(C)o2)CC1	-
Fc1ccc(C(F)(F)F)cc1CN1CCCC1c1ccccn1 (stereo not given)	-
Cc1nc2ccc(S(=O)(=O)N3CCN4CCNC(=O)C4C3)cc2s1 (stereo not given)	-
O=C(CN1C(=O)CCc2cc(S(=O)(=O)N3CCOCC3)ccc21)N1CC=C(c2ccccc2)CC1	-
CC(=O)Nc1ccc(C(=O)N(Cc2ccccc2F)C2(C(=O)NCc3ccccc3)CCN(C(C)=O)CC2)cc1	-
CSc1ccc(C2c3[nH]c4ccccc4c3CCN2C(=O)Cc2cccs2)cc1 (stereo not given)	-
Cn1ncc2c1C(COCC1CC1)CN(C(=O)c1ccccn1)C2 (stereo not given)	-
O=C(NCCn1[nH]c(=O)ccc1=O)c1ccccc1N1CCCC1	-
SMILES	Tgondii IFNg
O=C(CCc1ccccc1)N1CCC2(CC1)Nc1ccc(Cl)cc1-n1cccc12	-121
Cc1ccc(C)c(NC(=O)Cn2ncc3c(N4CCN(c5ccccn5)CC4)ncnc32)c1	-
Clc1cccc(Cl)c1Cn1ccnc1	-
c1coc(CN2C[C@H]3COC[C@@]3(COCC3CC3)C2)c1	-
CN(C)Cc1noc2c1CN(Cc1nccn1C)CC2	-75.0
O=c1c2ccccc2oc2ccc(Cl)cc12	-
COc1ccc2nc(CN3CC=CC[C@@]4(C(=O)N5CCN(C)CC5)CCC[C@@H]34)ccc2c1	-
COCCN(Cc1ccsc1)C(=O)c1ccc2cccc(F)c2n1	-
